Reference: PubChem BioAssay AID588783 (NMMLSC, 2011)
Entries with a potency or affinity are not part of this list. A number with no mark means an inactive call.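 Rule for the calls: active = inhibition of specific binding of 40% or more; inactive = inhibition of specific binding below 40%.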

tested on: beta-arrestin 1 peptide binding to AP-2 beta2-adaptin appendage (human); experiment: beta-arrestin/AP2 interaction blockers, potency – biochemical, cherry pick 1, beta2-adaptin appendage, flow cytometry, dose response (AID 588783); details: Bead flow cytometry, FITC-arrestin peptide binding GST-AP2; at 9.12 µM; stronger effect = higher value

Structure (SMILES)	inhibition of specific binding [%]
O=C(NCC1COc2ccccc2O1)c1ccc(NC(=O)C(c2ccccc2)c2ccccc2)cc1 (stereo unspecified)	7
Cc1nn(-c2ccccn2)c2c1C(c1ccsc1)C1=C(CCCC1=O)N2 (stereo unspecified)	12
Nc1c(C(=O)NC2CC2)sc2nc3c(c(-c4ccco4)c12)CC/C3=C/c1ccco1	22
CN1c2ccccc2N(C)C1(C)c1ccccc1	3
COc1cc(C2Nc3cccc4cccc(c34)N2)cc(OC)c1O	12
COC(=O)c1ccccc1N/C=C1\CCc2c(c(C)nn2-c2ccccn2)C1=O	7
